Hits are enriched below; roughly 7.9% of the tested compounds scored in any of these assays.
NOMO-1 viab: NOMO-1 AML cell viability reduction, primary screen, STK33 inhibitor project, CellTiter-Glo luminescence | NOMO-1 AML viability, 72 h | hit rate 7.5% among 37,000 | inhibition, % (no concentration beside the values); in the data active means inhibition above about 80%; inconclusive means no clear call, values can overlap the other calls
PD-1 reversal: activators reversing PD-1 mediated T-cell inhibition, primary screen, luminescence, primary human CD4 T cells, PD-L1 beads; CellTiter-Glo 96 h; activation, % (concentration not given with the values); 29,000 tested, under 10 active; call rule not given here;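 further: 0% = median vehicle wells and 100% = positive control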
MITF inh: inhibitors of MITF, primary screen, MITF inhibitor project, cell-based, luminescence; inhibition, % (concentration not given with the values); TRPM1 promoter luciferase, 24 h; hit rate 0.28% among 37,000; AID 2240, 2010; in the data active means inhibition above about 85%; inconclusive means no clear call, values can overlap the other calls; inactive means below about 68%;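 further: human melanocyte line stably carrying TRPM1 promoter luciferase reporter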
Hedgehog inh: Hedgehog pathway signaling inhibitors, primary screen, luminescence, Shh-LIGHT2 cells, Gli-luciferase | Shh-LIGHT2 Gli-luciferase reporter, 30 h | inhibition, % (test concentration not listed) | hit rate 2.1% among 22,000;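 active means mean inhibition across valid replicates above about 65%, limit read from the data; inconclusive means mean under the limit, yet half or more replicates past it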;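 further: pathway switched on by Shh-conditioned medium diluted 1 in 25 in low serum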
The depositor's hits bear a star; ? = inconclusive; . = no result given.

SMILES | NOMO-1 viab | PD-1 reversal | MITF inh | Hedgehog inh
CC(C)OC(=O)Nc1cc(Cl)cc(Cl)c1 | 59 | -18 | -25 | -4
C[C@@H]1CN([C@H](C)CO)C(=O)Cc2cc(NC(=O)Nc3ccc(F)cc3)ccc2O[C@@H]1CN(C)Cc1ccccc1 | 52 | 0 | 2 | 13
C[C@H](CO)N1C[C@H](C)[C@H](CN(C)Cc2ccc(Oc3ccccc3)cc2)Oc2ccc(NC(=O)Cc3cn(C)c4ccccc34)cc2CC1=O | 69 | -1 | 11 | -5
C[C@@H]1CN([C@@H](C)CO)C(=O)c2cccc(NC(=O)CCCCCC(=O)Nc3ccccc3N)c2O[C@H]1CN(C)Cc1ccc(Cl)c(Cl)c1 | 138* | -3 | 80 | .
O=c1[nH]c(SCc2n[nH]c(=S)n2-c2ccccc2)nc2ccccc12 | -2 | 2 | -27 | .
C=C1C(=O)O[C@@H]2/C=C(\C)[C@H](OC(C)=O)C/C=C(/C)C[C@@H](OC(=O)/C(=C/CO)CO)C12 (stereo partly specified) | 108* | -8 | -1 | ?
Cc1noc(C)c1S(=O)(=O)Nc1ccc2c(c1)C(=O)N([C@H](C)CO)C[C@H](C)[C@@H](CN(C)Cc1ccccc1)O2 | 19 | -1 | -4 | 7
CC(=O)O[C@@H]1CC[C@@]2(C)C(C[C@@H](OC(C)=O)[C@@]3(C)C4=CC(=O)O[C@@H](c5ccoc5)[C@]4(C)CCC23)C1(C)C (stereo partly specified) | 66 | . | 15 | 11
CO[C@H]1C[C@@H]2CC[C@@H](C)[C@@](O)(O2)C(=O)C(=O)N2CCCC[C@H]2C(=O)O[C@H]([C@H](C)C[C@@H]2CC[C@@H](O)[C@H](OC)C2)CC(=O)[C@H](C)/C=C(\C)[C@@H](O)[C@@H](OC)C(=O)[C@H](C)C[C@H](C)/C=C/C=C/C=C\1C | 131* | -8 | 62 | 2
C[C@H]1CN([C@@H](C)CO)C(=O)c2cc(NS(=O)(=O)c3ccc(Cl)cc3)ccc2O[C@@H]1CN(C)Cc1ccc(Cl)c(Cl)c1 | 100* | -4 | 51 | 21
C[C@H](CO)N1C[C@H](C)[C@H](CN(C)Cc2ccc3c(c2)OCO3)Oc2ccc(NC(=O)CCCCCC(=O)Nc3ccccc3N)cc2C1=O | 47 | 0 | -5 | .
Cc1c(C2CCN(CCc3ccccc3)CC2)noc1-c1ccc(Cl)cc1 | 93* | . | -1 | 77*
C=C1C(=O)O[C@@H]2C3C(=C(C)[C@@H](O)[C@@H](OC(=O)/C(=C/C)COC(C)=O)[C@@H]12)C(=O)[C@H]1O[C@@]31C (stereo partly specified) | 119* | -9 | 58 | 72*
C[C@H](CO)N1C[C@H](C)[C@@H](CN(C)S(=O)(=O)c2ccc(Cl)cc2)Oc2c(NC(=O)CCCCCC(=O)Nc3ccccc3N)cccc2C1=O | 88* | 0 | 16 | .
Cc1ccc(SC(C)C(=O)Nc2ccc(C(C)(C)C)cc2)cc1 (stereo unspecified) | 49 | 0 | -80 | -37
C[C@@H]1CN([C@H](C)CO)C(=O)c2cccc(NC(=O)Nc3ccc(C(F)(F)F)cc3)c2O[C@@H]1CN(C)CC1CCCCC1 | 58 | -5 | -6 | -41
CCn1c2ccccc2c2cc(CNCCc3ccc(Cl)cc3)ccc21 | 113* | -11 | 31 | 17
COC(=O)c1c(NC(=O)C2CC(=O)NN2Cc2ccccc2)sc2c1CCC(C)C2 (stereo unspecified) | 109* | -6 | 67 | .
C[C@H]1CN([C@@H](C)CO)C(=O)c2cccc(NS(=O)(=O)c3ccc(F)cc3)c2O[C@@H]1CN(C)S(=O)(=O)c1ccc(Cl)cc1 | 18 | 0 | -12 | 31
O=S(=O)(/C=C/c1ccccc1)Nc1ccccc1 | 47 | 0 | -6 | 61
Cc1ccc(-c2nc3cc(Cl)cc(Cl)c3o2)cc1NC(=O)COc1ccccc1 | 23 | 0 | 47 | .
COc1ccc(S(=O)(=O)Nc2ccc3c(c2)C(=O)N([C@H](C)CO)C[C@@H](C)[C@H](CN(C)Cc2ccc(Cl)c(Cl)c2)O3)cc1 | 50 | 1 | 4 | .
COc1ccc([N+](=O)[O-])cc1CNCCO | 3 | 0 | 4 | .
C[C@H](CO)N1C[C@H](C)[C@H](CN(C)S(=O)(=O)c2ccc(Cl)cc2)Oc2c(NC(=O)c3nc4ccccc4s3)cccc2C1=O | 93* | -1 | 20 | 3
C[C@H](CO)N1C[C@H](C)[C@H](CN(C)CC2CCCCC2)Oc2c(NC(=O)Nc3ccc(C(F)(F)F)cc3)cccc2C1=O | 116* | -5 | -2 | 40
SMILES | NOMO-1 viab | PD-1 reversal | MITF inh | Hedgehog inh
COC1OC(OC)C(O)(CC[C@@]2(O)[C@H](C)C[C@@H](O)C3[C@@](C)(CO)CCC[C@]32C)C1O (stereo partly specified) | 82* | 0 | -38 | 5
Cc1cc(C)c2c(n1)sc1c(Sc3nnc(-c4ccncc4)o3)ncnc12 | 15 | -1 | -9 | .
Cc1ccc(S(=O)(=O)NCCSc2nnc(Nc3ccccc3)s2)cc1 | 46 | . | 34 | .
C[C@H](CO)N1C[C@H](C)[C@@H](CN(C)S(=O)(=O)c2ccccc2)Oc2c(NC(=O)CCCCCC(=O)Nc3ccccc3N)cccc2C1=O | 43 | 0 | 1 | .
C[C@@H]1CCCCO[C@@H](CN(C)S(=O)(=O)c2ccc(Cl)cc2)[C@@H](C)CN([C@H](C)CO)C(=O)c2cc(NS(=O)(=O)c3ccc(F)cc3)ccc2O1 | 103* | . | 48 | 25
CC1OC(OC2C(CO)OC(OC(=O)[C@]34CCC(C)(C)CC3C3=CCC5[C@@]6(C)CC[C@H](OC7OC(C)C(OC8OCC(O)(COC9OCC(O)C(OC%10OCC(OC%11OCC(O)(CO)C%11O)C(O)C%10O)C9O)C8O)C(O)C7O)C(C)(C)C6CC[C@@]5(C)[C@]3(C)CC4)C(O)C2O)C(O)C(O)C1O (stereo partly specified) | 100* | -3 | -6 | 3
COc1cc(C(Nc2ccccn2)c2cc(Cl)c3cccnc3c2O)cc(I)c1O (stereo unspecified) | 25 | . | 15 | .
C[C@H](CO)N1C[C@H](C)[C@@H](CN(C)CC2CCCCC2)Oc2c(NC(=O)c3ccc(-c4nccs4)cc3)cccc2C1=O | 104* | -3 | 51 | 8
C[C@@H]1CN([C@H](C)CO)C(=O)c2cccc(NS(=O)(=O)c3cccs3)c2O[C@H]1CN(C)Cc1ccc(C(=O)Nc2ccccc2N)cc1 | 44 | 1 | -11 | .
C[C@H]1CN([C@@H](C)CO)C(=O)c2cccc(NC(=O)Nc3ccc(C(F)(F)F)cc3)c2O[C@@H]1CN(C)CC1CCCCC1 | 82* | . | 29 | 18
O=c1c(=O)n2c(nn1CN1CCOCC1)sc1ccccc12 | -9 | 4 | -36 | 3
CCOC(=O)C1=C(CSc2ccc(Cl)cc2)NC(=O)NC1c1cc(C)ccc1C (stereo unspecified) | 115* | 1 | -30 | 48
NC(=O)OCC(O)COc1ccc(Cl)cc1 (stereo unspecified) | 20 | . | -10 | -56
Oc1c(C(Nc2ccccn2)c2c(F)cccc2Cl)cc(Cl)c2cccnc12 (stereo unspecified) | 108* | . | 67 | .
Cc1nnc(Nc2ccc(OCC(=O)N3CCN(c4ccccc4)CC3)cc2)c2ccccc12 | 88* | 2 | 29 | .
Cc1ccc2c(c1)c1c(n2CC(O)CO)C(=O)CCC1 (stereo unspecified) | -8 | . | 6 | .
COc1ccc(CN(C)C[C@H]2Oc3ccc(NC(=O)Nc4ccc(C(F)(F)F)cc4)cc3C(=O)N([C@@H](C)CO)C[C@H]2C)cc1 | 126* | -6 | -5 | 45
COc1ccc(S(=O)(=O)Nc2ccc3c(c2)C(=O)N([C@H](C)CO)C[C@@H](C)[C@H](CN(C)Cc2ccc(Oc4ccccc4)cc2)O3)cc1 | 105* | -1 | 37 | 0
S=C(NCCc1ccccc1)N1CCc2ccccc21 | 33 | -1 | -54 | -22
COc1ccc(CN(C)C[C@H]2Oc3c(NC(=O)Nc4ccc(C(F)(F)F)cc4)cccc3C(=O)N([C@H](C)CO)C[C@H]2C)cc1 | 95* | -5 | -6 | 13
C[C@H](CO)N1C[C@H](C)[C@@H](CN(C)Cc2ccc(Oc3ccccc3)cc2)Oc2ccc(NS(=O)(=O)c3ccc(F)cc3)cc2C1=O | 58 | -4 | 12 | .
C[C@H](CO)N1C[C@H](C)[C@H](CN(C)Cc2ccc(C(=O)Nc3ccccc3N)cc2)Oc2ccc(NC(=O)Cc3ccccc3)cc2C1=O | 104* | -2 | 13 | .
C[C@H](CO)N1C[C@H](C)[C@H](CN(C)S(=O)(=O)c2cccs2)Oc2ccc(NC(=O)Nc3ccc(C(F)(F)F)cc3)cc2CC1=O | 123* | . | 21 | .
O=C(CSc1ncnc2sc3c(c12)CCC3)Nc1cccc(-c2nc3ccccc3s2)c1 | 23 | . | -69 | .
